This passage reports growth results from PubChem BioAssay (NCI).

This is part of a sample that, as a whole, favours compounds with a hit. Of some 83,000 tested, about 20% had one in any assay.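 Note: values are percent growth. 100 is the growth of untreated cells, values between 100 and 0 indicate rising inhibition; between -100 and 0 indicates cell death.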 A number with no mark means an inactive call. Activity calls are given as the source filed them. The calls were made as follows: active = growth percent below 10; inactive = the rest.

Among the test systems are HCT-15 colon; HT29 colon; SNB-75 CNS; SNB-19 CNS; U251 CNS; PC-3 prostate; SK-MEL-5 melanoma; UACC-62 melanoma; LOX IMVI melanoma; SK-MEL-28 melanoma.
Common to all, as to experiment: NCI-60 one-dose screen, 48 h (100 = growth as untreated, 0 = no growth, -100 = all killed)
Common to all, as to conditions: 10 µM unless noted

As for `CC1CC2Oc3ccc(Cl)cc3C(=O)N2O1` (stereo not given), the growth in the test with HCT-15 colon is 99.2%; with HT29 colon, 105%; with SNB-75 CNS it was 101%; with SNB-19 CNS, 112%; in the test on U251 CNS it was 108%; in the test with PC-3 prostate, 97.1%. Moreover, the growth was 102% in the test on SK-MEL-5 melanoma, 108% with UACC-62 melanoma, 98.2% in the test on LOX IMVI melanoma and 118% in the test with SK-MEL-28 melanoma.

In the case of `Nc1n[nH]c(-c2cc(Cl)ccc2O)c1-c1ccccc1`, the growth was 78.5% with HCT-15 colon; 102% in the test on HT29 colon; 86% in the test with SNB-75 CNS; 102% in the test on SNB-19 CNS; 89.2% in the test on U251 CNS; 81% in the test on PC-3 prostate. For the same compound, the growth is 92.2% in the test on SK-MEL-5 melanoma, 66.6% in the test with UACC-62 melanoma, 79.6% in the test with LOX IMVI melanoma and 122% in the test on SK-MEL-28 melanoma.

With `COc1ccc(NC(=O)CSc2nc(C)c(C(C)=O)n2-c2ccc([N+](=O)[O-])cc2)cc1`, the growth in the test with HCT-15 colon is 85.7%; in the test with HT29 colon, 90.8%; in the test on SNB-75 CNS it was 90%; with SNB-19 CNS it was 85.9%; in the test on U251 CNS, 93.8%; with PC-3 prostate, 85.3%. In addition, the growth in the test on SK-MEL-5 melanoma was 91.5%; in the test with UACC-62 melanoma, 73.1%; in the test on LOX IMVI melanoma, 89.7%; with SK-MEL-28 melanoma, 89.8%.

On to `Cc1ccc(N2CCN(C(=S)c3cccs3)CC2)cc1`, for which the growth in the test on HCT-15 colon is 96.3%; in the test with HT29 colon, 90.9%; in the test with SNB-75 CNS, 94.3%; with SNB-19 CNS it was 100%; with U251 CNS, 96.3%; in the test with PC-3 prostate, 92.9%. Besides, the growth in the test with SK-MEL-5 melanoma was 95.2%; with UACC-62 melanoma it was 90.1%; in the test on LOX IMVI melanoma, 116%; in the test on SK-MEL-28 melanoma, 102%.

On to `COc1ccc(C2CC(c3cccc(OC)c3)=NN2C(=O)c2cc(OC)c(OC)c(OC)c2)cc1` (stereo not given), for which the growth in the test on HCT-15 colon was 30.9%; in the test with HT29 colon it was 14%; in the test on SNB-75 CNS, 22.3%; with SNB-19 CNS, 28.5%; in the test with U251 CNS, 35.5%; in the test with PC-3 prostate, 25.7%. For the same compound, the growth in the test with SK-MEL-5 melanoma was -3.53% (active); in the test on UACC-62 melanoma it was 37.9%; in the test with LOX IMVI melanoma it was 35.5%; in the test on SK-MEL-28 melanoma, 56.2%.

As for `COc1ccc(C(=O)/C=C/c2c(C(F)(F)F)nc3sccn23)cc1OC`, the growth is 24.6% with HCT-15 colon; 12.3% in the test with HT29 colon; 14.3% in the test on SNB-75 CNS; 33% with SNB-19 CNS; 15.1% in the test on U251 CNS; 53.3% in the test on PC-3 prostate. Besides, the growth in the test on SK-MEL-5 melanoma was 31.7%; in the test with UACC-62 melanoma, 20.6%; in the test with LOX IMVI melanoma, 5.55% (active); with SK-MEL-28 melanoma it was 52.7%.

With `CC(=O)O[C@]1(C(C)=O)CCC2C3C[C@H](C)C4=CC(=O)CC[C@]4(C)C3CC[C@@]21C` (stereo not given in full), the growth is 92.3% with HCT-15 colon; 87.7% with HT29 colon; 96% in the test on SNB-75 CNS; 96.4% in the test on SNB-19 CNS; 104% in the test on U251 CNS; 68.4% in the test on PC-3 prostate. The growth was 81.8% in the test on SK-MEL-5 melanoma, 79.3% with UACC-62 melanoma, 95.7% in the test on LOX IMVI melanoma and 108% in the test on SK-MEL-28 melanoma.

As to `O=c1c2cc(F)ccc2sc2c(Nc3cccnc3)nc3ccccc3c12`, the growth in the test on HCT-15 colon was 87.2%; in the test with HT29 colon it was 110%; with SNB-75 CNS, 71.9%; with SNB-19 CNS it was 94.1%; with U251 CNS, 70.2%; with PC-3 prostate, 88.9%. For the same compound, the growth in the test on SK-MEL-5 melanoma was 88.9%; with UACC-62 melanoma, 101%; in the test on LOX IMVI melanoma it was 89.4%; in the test with SK-MEL-28 melanoma it was 103%.

With `Cc1nc2c(c(N3CCCc4ccccc43)n1)CCC2`, the growth in the test on HCT-15 colon was 4.84% (active); in the test on HT29 colon, 3.44% (active); with SNB-75 CNS, 20.4%; in the test on SNB-19 CNS, 40%; with U251 CNS, 7.57% (active); with PC-3 prostate it was 12.8%. For the same compound, the growth with SK-MEL-5 melanoma was -49% (active); in the test on UACC-62 melanoma, 24.3%; with LOX IMVI melanoma, 21.2%; with SK-MEL-28 melanoma it was 60.4%.

With `COc1ccc(-c2nc(SCC(=O)Nc3nc(-c4ccccc4)cs3)[nH]c(=O)c2C#N)cc1`, the growth is 109% in the test with HCT-15 colon; 115% in the test on HT29 colon; 70.4% in the test with SNB-75 CNS; 109% in the test with SNB-19 CNS; 103% in the test on U251 CNS; 86% in the test with PC-3 prostate. The growth with SK-MEL-5 melanoma was 102%; with UACC-62 melanoma, 92.1%; in the test on LOX IMVI melanoma, 92.9%; in the test on SK-MEL-28 melanoma it was 104%.

In the case of `CCOC(=O)c1c2ncccc2n2c(=O)n(-c3ccccc3C)nnc12`, the growth is 100% in the test with HCT-15 colon; 112% in the test on HT29 colon; 84% in the test with SNB-75 CNS; 105% in the test on SNB-19 CNS; 105% in the test with U251 CNS; 122% in the test with PC-3 prostate. Further, the growth with SK-MEL-5 melanoma was 84%; in the test on UACC-62 melanoma, 95.3%; in the test on LOX IMVI melanoma, 86.5%; with SK-MEL-28 melanoma it was 157%.

For the compound `O=S(=O)(NCCCNc1cc(-c2c(-c3cccc(O)c3)nc3sccn23)ccn1)c1cccc(Cl)c1`, the growth in the test on HCT-15 colon was 28.4%; in the test with HT29 colon, 50.2%; in the test on SNB-75 CNS, 14.2%; with SNB-19 CNS, 67.3%; in the test with U251 CNS it was 53.4%; in the test with PC-3 prostate, 24.6%. The growth with SK-MEL-5 melanoma was 31.1%; in the test on UACC-62 melanoma, 40.3%; with LOX IMVI melanoma, 29.6%; with SK-MEL-28 melanoma, 60.7%.

With `Nc1cc2c3c(cccc3c1)C(=O)N(CCN1CCCC1)C2=O`, the growth in the test on HCT-15 colon was 30.3%; with HT29 colon it was 26.2%; with SNB-75 CNS, 48%; in the test with SNB-19 CNS it was 41.9%; in the test with U251 CNS it was 28.9%; with PC-3 prostate it was 40.8%. Besides, the growth in the test on SK-MEL-5 melanoma is 9.37% (active); in the test with UACC-62 melanoma it was 26.6%; in the test with LOX IMVI melanoma it was 11.9%; with SK-MEL-28 melanoma, 62.3%.

On to `CCN1C(=O)N(CC)C2C1NN=c1s/c(=C\c3cccs3)c(=O)n12` (stereo not given), for which the growth in the test on HCT-15 colon was 16.5%; in the test with HT29 colon, 60.2%; with SNB-75 CNS, 16.6%; in the test on SNB-19 CNS, 37%; in the test with U251 CNS it was 19.8%; in the test with PC-3 prostate, 21.9%. Besides, the growth in the test on SK-MEL-5 melanoma is -4.97% (active); in the test with UACC-62 melanoma, 38%; with LOX IMVI melanoma it was 23.1%; in the test with SK-MEL-28 melanoma it was 58.3%.
